# The supplement of paper PMC11732987, “Enantioselective OTUD7B fragment discovery through chemoproteomics screening and high-throughput optimisation” (Communications Chemistry, 2025)
# Unmarked numbers belong to inactive results.
# Tests used:
# Experiment in all cases: log2 ratio of Biotin-Ahx-Ub-VS probe labelling (fragment/DMSO); higher = less target engagement (more negative = stronger competition), active = hit call of the paper (q ≤ 0.05, log2 ratio ≤ -1)
# Details in all cases: compound concentration: 200 uM; treatment time: 3 h
# USP19 = target: T1, USP19 (UniProt O94966)
# T1 sequence (whole entry): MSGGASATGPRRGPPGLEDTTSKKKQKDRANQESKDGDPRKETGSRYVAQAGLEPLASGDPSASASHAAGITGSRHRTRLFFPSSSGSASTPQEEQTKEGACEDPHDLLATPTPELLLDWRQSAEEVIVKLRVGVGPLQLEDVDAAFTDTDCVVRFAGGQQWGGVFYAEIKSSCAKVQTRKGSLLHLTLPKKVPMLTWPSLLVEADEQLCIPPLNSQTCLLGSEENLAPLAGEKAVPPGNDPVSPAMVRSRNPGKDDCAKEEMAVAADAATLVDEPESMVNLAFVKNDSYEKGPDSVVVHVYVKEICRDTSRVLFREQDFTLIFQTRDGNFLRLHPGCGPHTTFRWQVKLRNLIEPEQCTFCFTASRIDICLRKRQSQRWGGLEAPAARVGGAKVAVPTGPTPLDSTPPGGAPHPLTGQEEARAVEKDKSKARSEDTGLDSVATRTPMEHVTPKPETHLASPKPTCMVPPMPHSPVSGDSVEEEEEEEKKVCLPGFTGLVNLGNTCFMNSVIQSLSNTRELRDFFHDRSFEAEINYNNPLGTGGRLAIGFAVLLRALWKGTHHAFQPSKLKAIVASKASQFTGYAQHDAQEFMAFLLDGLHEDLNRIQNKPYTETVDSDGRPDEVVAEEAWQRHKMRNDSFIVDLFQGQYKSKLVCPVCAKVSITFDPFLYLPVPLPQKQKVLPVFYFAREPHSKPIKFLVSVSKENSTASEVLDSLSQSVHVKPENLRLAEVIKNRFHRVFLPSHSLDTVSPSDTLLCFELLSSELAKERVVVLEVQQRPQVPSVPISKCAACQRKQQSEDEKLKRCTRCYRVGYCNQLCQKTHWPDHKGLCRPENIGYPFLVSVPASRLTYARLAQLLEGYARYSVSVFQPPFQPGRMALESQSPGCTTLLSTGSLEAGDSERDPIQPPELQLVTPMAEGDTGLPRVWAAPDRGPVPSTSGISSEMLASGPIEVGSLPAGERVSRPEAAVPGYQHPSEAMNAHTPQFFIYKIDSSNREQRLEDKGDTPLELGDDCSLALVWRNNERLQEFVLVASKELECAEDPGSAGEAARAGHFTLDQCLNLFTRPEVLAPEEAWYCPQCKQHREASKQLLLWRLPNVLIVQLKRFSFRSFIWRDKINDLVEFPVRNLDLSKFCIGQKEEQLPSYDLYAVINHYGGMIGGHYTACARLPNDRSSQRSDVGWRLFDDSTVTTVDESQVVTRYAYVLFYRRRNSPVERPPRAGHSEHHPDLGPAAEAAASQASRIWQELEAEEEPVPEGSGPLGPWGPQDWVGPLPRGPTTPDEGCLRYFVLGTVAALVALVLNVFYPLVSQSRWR
# How it was run: (§1)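 HEK293T lysate, 495 µg per sample in Tris/CHAPS/IGEPAL buffer with protease inhibitors, was treated in triplicate with fragment at 200 µM or vehicle for 3 h and then with Biotin-Ahx-Ub-VS at 0.5 µM final for 1 h. Labelled DUBs were NeutrAvidin-enriched, digested with LysC and trypsin, and run by diaPASEF LC-MS/MS. Spectronaut label-free quantities were global-median-normalised, and values are average log2 fragment/vehicle ratios by unpaired t-test on proteins with ≥2 unique peptides.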
# USP22 = target: T2, USP22 (UniProt Q9UPT9)
# T2 sequence (whole entry): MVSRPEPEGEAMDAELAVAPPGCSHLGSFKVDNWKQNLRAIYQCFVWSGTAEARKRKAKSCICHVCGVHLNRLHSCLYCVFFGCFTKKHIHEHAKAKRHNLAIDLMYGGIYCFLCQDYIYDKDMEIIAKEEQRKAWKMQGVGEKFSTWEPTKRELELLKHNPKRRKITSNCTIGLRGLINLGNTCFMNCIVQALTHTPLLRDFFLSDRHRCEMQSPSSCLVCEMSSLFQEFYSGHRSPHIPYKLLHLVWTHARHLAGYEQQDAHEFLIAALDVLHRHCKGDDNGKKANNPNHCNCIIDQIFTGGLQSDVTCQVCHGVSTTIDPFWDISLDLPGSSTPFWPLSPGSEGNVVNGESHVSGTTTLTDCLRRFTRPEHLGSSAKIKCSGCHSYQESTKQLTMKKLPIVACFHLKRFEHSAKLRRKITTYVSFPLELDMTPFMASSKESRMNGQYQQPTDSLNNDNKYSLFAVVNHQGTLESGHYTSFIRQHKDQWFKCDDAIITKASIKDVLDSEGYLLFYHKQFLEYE
# How it was run: as §1
# USP24 = USP24 (UniProt Q9UPU5)
# Sequence of USP24 (Q9UPU5 whole entry): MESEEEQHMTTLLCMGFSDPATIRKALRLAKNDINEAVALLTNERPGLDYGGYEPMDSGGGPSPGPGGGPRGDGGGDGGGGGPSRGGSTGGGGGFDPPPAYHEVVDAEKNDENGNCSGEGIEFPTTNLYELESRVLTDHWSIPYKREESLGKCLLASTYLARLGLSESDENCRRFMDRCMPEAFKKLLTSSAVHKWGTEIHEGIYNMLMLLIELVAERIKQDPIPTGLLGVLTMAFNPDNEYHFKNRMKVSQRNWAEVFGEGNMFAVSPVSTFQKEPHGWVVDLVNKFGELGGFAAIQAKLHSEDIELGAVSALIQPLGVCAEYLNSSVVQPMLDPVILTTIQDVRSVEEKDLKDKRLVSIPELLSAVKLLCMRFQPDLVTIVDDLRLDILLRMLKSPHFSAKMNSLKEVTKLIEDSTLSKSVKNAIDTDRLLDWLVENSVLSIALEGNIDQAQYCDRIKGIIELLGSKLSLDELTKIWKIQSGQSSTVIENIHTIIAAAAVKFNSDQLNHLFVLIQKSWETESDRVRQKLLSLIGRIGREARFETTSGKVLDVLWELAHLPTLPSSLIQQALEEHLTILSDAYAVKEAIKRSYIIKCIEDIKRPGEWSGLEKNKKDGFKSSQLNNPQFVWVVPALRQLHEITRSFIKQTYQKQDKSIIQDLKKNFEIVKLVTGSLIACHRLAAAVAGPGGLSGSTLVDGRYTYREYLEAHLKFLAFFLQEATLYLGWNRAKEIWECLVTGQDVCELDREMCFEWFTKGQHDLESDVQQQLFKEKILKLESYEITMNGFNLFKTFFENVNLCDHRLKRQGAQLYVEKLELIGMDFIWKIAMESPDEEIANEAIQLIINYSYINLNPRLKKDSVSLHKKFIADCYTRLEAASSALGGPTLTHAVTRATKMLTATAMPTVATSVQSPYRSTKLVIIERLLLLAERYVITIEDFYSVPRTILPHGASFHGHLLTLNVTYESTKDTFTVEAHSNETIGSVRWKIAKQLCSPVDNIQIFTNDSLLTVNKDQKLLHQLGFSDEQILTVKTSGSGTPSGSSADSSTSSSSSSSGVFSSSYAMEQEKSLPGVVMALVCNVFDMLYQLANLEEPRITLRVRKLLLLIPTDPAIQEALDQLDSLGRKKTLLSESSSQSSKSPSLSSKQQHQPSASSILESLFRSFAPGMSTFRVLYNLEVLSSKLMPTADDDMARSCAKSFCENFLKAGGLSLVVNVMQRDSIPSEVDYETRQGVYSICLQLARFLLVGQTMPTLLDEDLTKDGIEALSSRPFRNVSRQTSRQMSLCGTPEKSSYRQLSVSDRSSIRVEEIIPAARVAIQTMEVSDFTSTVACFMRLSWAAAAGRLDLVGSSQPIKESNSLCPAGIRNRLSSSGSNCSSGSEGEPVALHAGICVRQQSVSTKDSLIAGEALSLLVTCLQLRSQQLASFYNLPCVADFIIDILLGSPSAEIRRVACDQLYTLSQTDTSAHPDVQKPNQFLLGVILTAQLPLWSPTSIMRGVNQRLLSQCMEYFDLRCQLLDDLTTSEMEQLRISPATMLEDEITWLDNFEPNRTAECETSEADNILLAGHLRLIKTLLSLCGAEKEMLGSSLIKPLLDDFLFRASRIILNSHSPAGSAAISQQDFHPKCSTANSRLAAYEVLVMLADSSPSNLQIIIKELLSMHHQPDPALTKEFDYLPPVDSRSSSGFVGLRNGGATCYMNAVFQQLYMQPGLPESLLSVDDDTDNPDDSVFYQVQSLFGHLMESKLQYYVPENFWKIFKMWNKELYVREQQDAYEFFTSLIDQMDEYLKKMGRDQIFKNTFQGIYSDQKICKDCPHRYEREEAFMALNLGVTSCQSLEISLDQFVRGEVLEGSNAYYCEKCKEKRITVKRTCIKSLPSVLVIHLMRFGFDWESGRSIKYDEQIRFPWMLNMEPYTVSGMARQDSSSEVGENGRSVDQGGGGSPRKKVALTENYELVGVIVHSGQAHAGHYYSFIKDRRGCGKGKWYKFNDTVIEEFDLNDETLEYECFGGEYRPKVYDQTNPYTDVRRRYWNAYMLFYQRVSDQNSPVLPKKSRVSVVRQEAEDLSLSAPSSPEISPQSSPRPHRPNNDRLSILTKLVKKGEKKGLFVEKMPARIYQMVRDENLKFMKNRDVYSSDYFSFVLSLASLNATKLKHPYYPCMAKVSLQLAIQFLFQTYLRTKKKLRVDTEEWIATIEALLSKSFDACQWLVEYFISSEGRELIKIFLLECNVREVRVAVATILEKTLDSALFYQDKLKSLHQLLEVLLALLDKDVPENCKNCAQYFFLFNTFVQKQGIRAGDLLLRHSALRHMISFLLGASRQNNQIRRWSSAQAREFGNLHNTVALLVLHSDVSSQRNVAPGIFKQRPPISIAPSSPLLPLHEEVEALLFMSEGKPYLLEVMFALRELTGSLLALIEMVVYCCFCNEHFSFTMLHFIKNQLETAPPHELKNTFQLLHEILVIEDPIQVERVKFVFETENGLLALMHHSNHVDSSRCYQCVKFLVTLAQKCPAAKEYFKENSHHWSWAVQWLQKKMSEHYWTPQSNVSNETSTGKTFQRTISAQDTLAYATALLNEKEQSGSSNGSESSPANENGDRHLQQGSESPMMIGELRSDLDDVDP
# How it was run: as §1
# USP25 = target: T3, USP25 (UniProt Q9UHP3)
# T3 sequence (whole entry): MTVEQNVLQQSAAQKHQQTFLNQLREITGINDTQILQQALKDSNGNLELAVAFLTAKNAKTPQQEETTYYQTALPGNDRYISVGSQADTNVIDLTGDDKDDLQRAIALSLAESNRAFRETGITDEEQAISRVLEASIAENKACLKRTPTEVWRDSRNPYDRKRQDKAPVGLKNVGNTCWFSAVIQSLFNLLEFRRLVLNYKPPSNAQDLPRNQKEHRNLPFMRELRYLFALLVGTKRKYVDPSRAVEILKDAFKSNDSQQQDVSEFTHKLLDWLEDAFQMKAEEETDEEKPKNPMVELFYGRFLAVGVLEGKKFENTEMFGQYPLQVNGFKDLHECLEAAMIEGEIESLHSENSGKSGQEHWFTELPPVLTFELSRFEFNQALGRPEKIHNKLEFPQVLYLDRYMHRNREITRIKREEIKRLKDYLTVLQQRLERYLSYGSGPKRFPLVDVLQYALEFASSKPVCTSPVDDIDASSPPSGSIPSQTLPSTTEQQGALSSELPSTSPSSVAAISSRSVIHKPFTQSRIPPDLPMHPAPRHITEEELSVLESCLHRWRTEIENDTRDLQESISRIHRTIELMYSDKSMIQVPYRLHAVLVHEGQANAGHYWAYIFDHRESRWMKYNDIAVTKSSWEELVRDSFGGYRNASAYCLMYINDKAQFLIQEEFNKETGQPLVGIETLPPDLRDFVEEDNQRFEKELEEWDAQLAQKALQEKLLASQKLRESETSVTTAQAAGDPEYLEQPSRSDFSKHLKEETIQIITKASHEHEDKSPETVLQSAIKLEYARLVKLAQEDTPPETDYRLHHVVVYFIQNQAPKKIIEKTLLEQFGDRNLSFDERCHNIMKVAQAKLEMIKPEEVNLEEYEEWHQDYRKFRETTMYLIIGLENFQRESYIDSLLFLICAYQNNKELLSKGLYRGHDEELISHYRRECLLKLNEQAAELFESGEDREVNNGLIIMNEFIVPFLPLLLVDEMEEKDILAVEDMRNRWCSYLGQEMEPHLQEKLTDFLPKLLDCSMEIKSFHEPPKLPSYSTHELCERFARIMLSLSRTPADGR
# How it was run: as §1
# USP28 = target: T4, USP28 (UniProt Q96RU2)
# T4 sequence (whole entry): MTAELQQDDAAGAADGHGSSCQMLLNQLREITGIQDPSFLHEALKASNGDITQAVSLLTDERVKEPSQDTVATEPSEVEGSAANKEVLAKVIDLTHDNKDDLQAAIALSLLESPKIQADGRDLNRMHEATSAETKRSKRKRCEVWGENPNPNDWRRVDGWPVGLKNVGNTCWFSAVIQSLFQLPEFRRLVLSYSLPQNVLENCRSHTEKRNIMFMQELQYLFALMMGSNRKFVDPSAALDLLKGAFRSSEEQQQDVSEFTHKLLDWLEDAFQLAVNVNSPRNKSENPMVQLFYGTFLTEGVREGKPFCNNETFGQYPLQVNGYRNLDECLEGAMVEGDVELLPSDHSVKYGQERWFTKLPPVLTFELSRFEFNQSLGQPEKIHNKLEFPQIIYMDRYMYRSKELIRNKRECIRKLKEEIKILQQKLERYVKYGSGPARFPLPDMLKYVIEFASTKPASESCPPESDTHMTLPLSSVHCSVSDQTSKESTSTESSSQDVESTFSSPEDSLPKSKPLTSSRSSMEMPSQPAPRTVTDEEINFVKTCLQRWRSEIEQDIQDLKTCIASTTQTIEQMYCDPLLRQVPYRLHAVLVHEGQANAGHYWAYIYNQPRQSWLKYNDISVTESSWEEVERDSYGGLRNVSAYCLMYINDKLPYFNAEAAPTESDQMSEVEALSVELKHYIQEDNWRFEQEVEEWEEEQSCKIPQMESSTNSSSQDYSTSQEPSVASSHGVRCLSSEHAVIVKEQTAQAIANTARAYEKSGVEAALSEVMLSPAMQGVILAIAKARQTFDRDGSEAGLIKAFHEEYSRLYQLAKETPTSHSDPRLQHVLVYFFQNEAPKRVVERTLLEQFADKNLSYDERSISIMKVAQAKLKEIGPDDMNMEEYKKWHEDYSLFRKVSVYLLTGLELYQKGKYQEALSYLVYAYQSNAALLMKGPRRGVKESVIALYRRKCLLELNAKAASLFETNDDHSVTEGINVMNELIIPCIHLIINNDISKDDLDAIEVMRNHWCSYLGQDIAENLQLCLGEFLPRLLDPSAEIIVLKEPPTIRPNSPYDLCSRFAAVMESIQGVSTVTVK
# How it was run: as §1
structure (smiles),measurement,setting,value
CN(C(=O)CCl)c1nc2ccccc2s1,log2 ratio of Biotin-Ahx-Ub-VS probe labelling,USP19,-0.126
same,log2 ratio of Biotin-Ahx-Ub-VS probe labelling,USP22,-0.0338
same,log2 ratio of Biotin-Ahx-Ub-VS probe labelling,USP24,-1.2 (active)
same,log2 ratio of Biotin-Ahx-Ub-VS probe labelling,USP25,-0.235
same,log2 ratio of Biotin-Ahx-Ub-VS probe labelling,USP28,-0.444
